From PubChem BioAssay AID504847 (National Center for Advancing Translational Sciences (NCATS), 2011) come the findings set out here.

Several values for one entry are separate records, joined by “and”; a condition that tells them apart may be missing. Identical values can stand only once. About 3,700 (0.93%) of roughly 400,000 compounds were called active. Roughly 3% stayed inconclusive and do not appear here. Calls follow the shape of the dose curve; as a rule, active = well fitted inhibition curve with a large enough effect; inconclusive = small, poorly fitted or top-dose-only effect, or another doubt; inactive = no such curve, though single readings can be large or run the other way. Only a selection was taken, and actives are over-represented in it overall. More than one record can exist for a structure, and the calls need not agree.
% is scaled to controls: 0 for no effect and ±100 for the full control effect; potency is read from the fitted curve at half-maximal effect.

Chain of Vitamin D3 receptor (Homo sapiens) (P11473 whole entry, looked up): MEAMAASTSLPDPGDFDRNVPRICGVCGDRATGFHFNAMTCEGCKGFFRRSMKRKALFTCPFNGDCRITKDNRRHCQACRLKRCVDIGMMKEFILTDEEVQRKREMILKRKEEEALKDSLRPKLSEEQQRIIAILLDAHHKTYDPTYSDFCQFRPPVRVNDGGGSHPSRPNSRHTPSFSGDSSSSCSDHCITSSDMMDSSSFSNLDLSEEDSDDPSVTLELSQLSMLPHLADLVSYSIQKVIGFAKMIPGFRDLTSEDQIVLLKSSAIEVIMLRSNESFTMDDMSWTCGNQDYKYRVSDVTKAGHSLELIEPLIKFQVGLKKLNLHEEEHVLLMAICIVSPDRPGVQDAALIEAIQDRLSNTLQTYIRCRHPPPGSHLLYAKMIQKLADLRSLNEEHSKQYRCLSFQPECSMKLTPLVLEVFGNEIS

This experiment concerns the target Vitamin D3 receptor (Homo sapiens) (UniProt P11473). The experiment is described as follows: Inhibitors of the vitamin D receptor (VDR): qHTS. The settings on record: VDR-SRC2-3 peptide fluorescence polarization, 2 h; max response, negative = inhibition: stronger effect = lower value. In outline: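 Measured by FP: displacement of SRC2-3 coactivator peptide from VDR by library compounds, following a two-hour ambient incubation.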
On the technique in general: In qHTS, concentration-response curves come from the screen itself.
For `COc1ccc2ncc3c(-c4ccc(C)c(C)c4)nn(CC(=O)NC4CCCC4)c3c2c1`, the max response, negative = inhibition is 5.23% (inactive).
Turning to `CCOC(=O)c1cc(NC(=O)c2ccc(F)cc2)c(=O)n2c1oc1ccccc12`, the max response, negative = inhibition is 4.45% (inactive).
The same measure, in the same setting: as for `CC(Sc1nc(-c2ccccc2)cc(C(F)(F)F)n1)C(=O)Nc1ccc2c(c1)OCO2` (stereo unspecified), the figure is -18.9% (inactive).
With `CCOc1ccc(NC(=O)c2c(NC(=O)Cc3ccccc3)sc3c2CCC(C)C3)cc1` (stereo unspecified), the Potency was 79.4 µM (active).
Consider `O=C(c1ccc2c(c1)C(=O)N(c1ccc(Cl)cc1)C2=O)N1CCN(c2ccccn2)CC1`, for which the max response, negative = inhibition is -2.28% (inactive).
Same read-out and setting: as for `CCOc1ccc(NC(=O)C2CCN(S(=O)(=O)c3cc(-c4noc(C)n4)ccc3C)CC2)cc1`, the figure is 15.5% (inactive); as for `C=CCNC(=O)c1ccc2nc(-c3ccco3)c(-c3ccco3)nc2c1`, -28.3% (inactive).
Same read-out and setting: as for `COc1cccc(-c2nnc3n(CCc4ccccc4)c(=O)c4ccccc4n23)c1O`, the figure is 17.6% (inactive).
With `CC(=O)c1c(C)n(S(=O)(=O)c2ccc(Cl)cc2)c2ccc(NS(=O)(=O)c3ccc(Cl)cc3)cc12`, the Potency is 79.4 µM (active).
For `O=[N+]([O-])/C=C/c1ccc2c(ccn2Cc2ccccc2)c1`, the Potency was 6.31 µM (active).
On to `CCOC(=O)N1CCc2c(sc(NCc3cccc(F)c3)c2C(=O)Nc2ccccc2OCC)C1`, for which the max response, negative = inhibition is -13.2% (inactive).
The same measure, in the same setting: next, `COc1ccccc1CNc1ncnc2ccc(-c3ccc4c(c3)OCO4)cc12`: -6.36% (inactive).
The same measure, in the same setting: as for `COc1cc(NC(=O)CSc2nc3nc(C)c(Cc4ccc(C)cc4)c(C)n3n2)cc(OC)c1OC`, the figure is 12.5% (inactive); as for `CC(=NNC(=O)c1ccc2nc[nH]c2c1)c1ccc(Br)cc1`, -21.3% (inactive).
Regarding `Cc1ccc(C)c(Nc2nnc(-c3ccc(C)c(S(=O)(=O)N4CCCCC4)c3)c3ccccc23)c1`, the max response, negative = inhibition is 2.71% (inactive).
Regarding `Oc1c(C(c2ccccn2)N2CCOCC2)ccc2cccnc12` (stereo unspecified), the Potency is 17.8 µM (active).
On to `Cc1ccccc1NC(=O)CSC(=O)c1ccccc1`, for which the Potency is 79.4 µM (active).
On to `COc1ccc(NC(=O)CSc2nnc(-c3nnn(-c4ccc(F)cc4)c3C)o2)cc1`, for which the max response, negative = inhibition is 15.3% (inactive).
On to `COc1ccc(C2CC(=O)N(Cc3ccccc3C)c3c2c(C)nn3-c2nc(C)cc(C)n2)c(OC)c1` (stereo unspecified), for which the max response, negative = inhibition was 5.38% (inactive).
For `O=C1C=CC(=O)N1c1ccc(N2CCCCC2)cc1`, the Potency is 17.8 µM (active).
In the case of `O=C(Nc1ccccc1)c1nnsc1S(=O)(=O)c1ccc(Cl)cc1`, the Potency was 25.1 µM (active).
As for `CCCCC(=O)NCc1ccc(F)cc1`, the Potency was 3.16 µM (active).
Still for that read-out and setting: as for `CCOC(=O)/C=C/c1ccc(C(F)(F)F)cc1S(=O)(=O)NC(C)(C)C`, the figure is 79.4 µM (active).
On to `CCC(=O)Nc1cccc(C(=O)OCc2cc(=O)n3nc(CC)sc3n2)c1`, for which the max response, negative = inhibition is 7.59% (inactive).
Still for that read-out and setting: next, `CCOc1ccc(NC(=O)CSc2nnc3c(n2)[nH]c2ccc(S(=O)(=O)N4CCOCC4)cc23)cc1`: 3.89% (inactive); `Cc1cccc(C)c1Nc1c(-c2ccccc2O)nc2ncccn12`: 11.5% (inactive) and -13.4% (inactive); `Cc1cc(C)nc(NC(=O)/C=C/c2ccc(Cl)cc2)n1`: -4.04% (inactive).
Consider `COc1ccccc1NC(=O)[C@H](COCc1ccccc1)NC(=O)OC(C)(C)C`, for which the max response, negative = inhibition was 6.86% (inactive).
On the same count and under the same terms, next, `CCOc1cccc(C(=O)Nc2nnc(S(=O)(=O)N(C)c3ccc(C)cc3)s2)c1`: -4.91% (inactive).
`NS(=O)(=O)c1ccc(NC2=CC(c3ccc(F)cc3)N(c3ccc(S(N)(=O)=O)cc3)C2=O)cc1` (stereo unspecified): the max response, negative = inhibition was 21.6% (inactive).
Same read-out and setting: next, `COc1cccc(-c2nc(Nc3ccncc3)c3ccccc3n2)c1`: 16.5% (inactive); `CC(=O)Nc1ccc(S(=O)(=O)Nc2ccc(N3CCCCC3)cc2)cc1`: 6.02% (inactive).
On the same count and under the same terms, as for `COc1cc(C(=O)NCc2ccncc2)cc(Br)c1OCc1ccccc1`, the figure is -8.88% (inactive); as for `COC(=O)c1ccc(-c2nc3cc(NC(C)=O)ccc3o2)cc1`, -22.5% (inactive).
Regarding `CC(=O)N(c1ccc2oc(=O)sc2c1)S(=O)(=O)c1ccc(C)cc1`, the Potency is 70.8 µM (active).
Turning to `COc1cc(/C=C2/C(=O)NN(c3cccc(Cl)c3)C2=O)cc(Br)c1O`, the Potency was 22.4 µM (active).
As to `O=C(CN1CCC(O)(c2ccccc2)CC1)Nc1ccc2c(c1)OCCO2`, the max response, negative = inhibition is 0.904% (inactive).
On to `Cc1cc(C(=O)Nc2cccc(C(F)(F)F)c2)c2c(C)nn(-c3cccc(F)c3)c2n1`, for which the max response, negative = inhibition is -0.555% (inactive).
Take `CN(C)S(=O)(=O)N1CCN(c2ccc([N+](=O)[O-])cc2)CC1`: the max response, negative = inhibition was -2.16% (inactive).
As to `CCn1cc(C(=O)NCc2ccc(C)cc2)c(=O)c2cc(S(=O)(=O)N3CCc4ccccc4C3)ccc21`, the max response, negative = inhibition was -10.3% (inactive).
On the same count and under the same terms, next, `Cc1cc(C)nc(NS(=O)(=O)c2ccc(NC(=O)c3cc(=O)c4ccc(C)c(C)c4o3)cc2)n1`: 19.7% (inactive); `CCOC(=O)c1c(NC(=O)c2ccc(S(=O)(=O)N3CCCC(C)C3)cc2)sc2c1CCN(C(C)C)C2` (stereo unspecified): 21.6% (inactive).
Regarding `COc1ccc(OC)c([C@H](O)CNC(=O)CN)c1`, the max response, negative = inhibition is 6.34% (inactive).
Still for that read-out and setting: as for `COc1cc(C(=O)N2CCC(c3ccncc3)CC2)cc(OC)c1OC`, the figure is 6.52% (inactive).
Regarding `CC(C)Oc1ccc(NC(=O)c2cc3ccccc3o2)cc1`, the max response, negative = inhibition is 10.8% (inactive).
The same measure, in the same setting: next, `CC(C)(C)OC(=O)C1=C(CO)CS[C@@H]2[C@H](NC(=O)Cc3ccccc3)C(=O)N12`: -17.3% (inactive); `CC1CCN(C(=S)c2cccc([N+](=O)[O-])c2)CC1`: 9.7% (inactive).
Turning to `CCOC(=O)c1ccccc1N1C(=O)C2Sc3[nH]c(=O)sc3C(/C=C/c3ccccc3)C2C1=O` (stereo unspecified), the max response, negative = inhibition was -26.2% (inactive).
Regarding `COc1ccc(Cl)cc1NC(=O)C(C)Sc1nc2c(c(=O)[nH]1)CCCC2` (stereo unspecified), the max response, negative = inhibition is 5.96% (inactive).
`Cc1cn([C@H]2CC(F)[C@@H](CO)O2)c(=O)[nH]c1=O` (stereo partly specified): the max response, negative = inhibition was -2.1% (inactive).
With `CN1CCN2c3ccccc3Cc3ccccc3[C@@H]2C1`, the max response, negative = inhibition is -7.22% (inactive).
On to `COc1ccc(CCC(=O)c2c(O)cc(OC3OC(CO)C(O)C(O)C3O[C@@H]3OC(C)C(O)C(O)C3O)cc2O)cc1O` (stereo partly specified), for which the max response, negative = inhibition was -4.57% (inactive).
Still for that read-out and setting: next, `CCN(CCCNC(=O)c1cc2cc3cc(OC)ccc3nc2s1)c1ccccc1`: -7.19% (inactive).
Still for that read-out and setting: next, `CCCOC(=O)c1ccc(N2C(=O)c3ccccc3C2=O)cc1`: -19.4% (inactive); `O=C(NCCc1ccc(Cl)cc1)c1ccc2c(c1)N(Cc1ccc(F)cc1)C(=O)CS2`: -1.91% (inactive).
`CC(C)(C)C(=O)CSc1nc2ccccc2o1`: the max response, negative = inhibition is -1.66% (inactive).
Still for that read-out and setting: as for `O=C(c1ccco1)N(Cc1cccs1)c1ccc(O)cc1`, the figure is -6.28% (inactive); as for `C/C(Nc1ccc2oc(=O)ccc2c1)=C1/C(=O)CC2[C@@H]1C2(C)C` (stereo partly specified), -29.7% (inactive).
The same measure, in the same setting: as for `Cc1nnc(Sc2nc3c(c(=O)[nH]c(=O)n3C)n2Cc2ccccc2)s1`, the figure is -19.6% (inactive).
The same measure, in the same setting: as for `O=C(Nc1ccc(Oc2ccccc2)cc1)C1CCN(S(=O)(=O)c2ccc(Cl)cc2)CC1`, the figure is -4.34% (inactive); as for `Cc1ccc(C2C=C(c3ccc(Cl)cc3)Nc3nc(NC(=O)CCC(=O)O)nn32)cc1` (stereo unspecified), -1.64% (inactive); as for `COC(=O)c1cccc(NC(=O)c2cccc(N3C(=O)CCC3=O)c2)c1`, -2.51% (inactive).
As for `COc1cc(C(=S)N2CCOCC2)cc(OC)c1OC(=O)c1cc([N+](=O)[O-])cc([N+](=O)[O-])c1`, the max response, negative = inhibition was -18.9% (inactive).
Still for that read-out and setting: as for `Cc1cccc(-n2ccnc2SCC(=O)Nc2cccc3ccccc23)c1C`, the figure is 21% (inactive); as for `O=C(CCN1CCN(C/C=C/c2ccccc2)CC1)Nc1ccccc1Cl`, -1.78% (inactive); as for `CC(C)[C@@H](NC(=O)OC(C)(C)C)C(=O)NCC1CCC(C(=O)N[C@@H](Cc2ccccc2)C(=O)O)CC1` (stereo partly specified), -5.18% (inactive).
Same read-out and setting: as for `Cc1c(C(=O)Nc2cccc(Cl)c2)oc2ccc(S(=O)(=O)N3CCOCC3)cc12`, the figure is -9.71% (inactive); as for `O=C(Nc1ccc2nc(SCC(=O)N3CCc4ccccc43)sc2c1)c1ccccc1F`, 0.401% (inactive).
The same measure, in the same setting: next, `CCCCc1nnc(NC(=O)CSc2nc(C)cc(=O)[nH]2)s1`: -6.96% (inactive).
For `COc1cccc(-c2cc(C(=O)Nc3ccc(C)cc3)[nH]n2)c1`, the max response, negative = inhibition is -3.16% (inactive).
Same read-out and setting: next, `CC(=O)OCC(=O)[C@@]1(O)CCC2C3CCC4=CC(=O)CC[C@]4(C)C3C(=O)C[C@]21C` (stereo partly specified): -10.5% (inactive).
Consider `CC(=O)N1c2ccc(S(=O)(=O)N3CCCCCC3)cc2CC1C(=O)NCc1ccccc1C` (stereo unspecified), for which the max response, negative = inhibition is 5.71% (inactive).
Take `Cc1ccc(SC(CC(=O)c2ccc(C(C)(C)C)cc2)C(=O)O)cc1` (stereo unspecified): the Potency is 20 µM (active).
Regarding `Cc1csc(-c2coc3cc(O[C@@H]4O[C@H](CO)[C@@H](O)[C@@H](O)[C@H]4O)ccc3c2=O)n1`, the max response, negative = inhibition is 9.43% (inactive).
On the same count and under the same terms, next, `Cc1cc(NC(=O)C2CCC(CNS(=O)(=O)c3ccc(Br)s3)CC2)ccc1Br` (stereo unspecified): -18% (inactive); `Cc1ccc(Sc2cc(C(=O)c3ccccc3C(=O)O)ccc2[N+](=O)[O-])cc1`: -16.9% (inactive).
On the same count and under the same terms, next, `Cc1cc(C)c(NC(=O)c2cc3sc(Cl)cc3n2C)c(C)c1`: -11% (inactive); `CCOC(=O)c1cc2c(=O)n3ccccc3nc2n(CCCOC)c1=NC(=O)C(C)(C)Oc1ccc(Cl)cc1`: -19.6% (inactive).
Still for that read-out and setting: as for `CCOc1ccc(S(=O)(=O)N2CCN(C(=S)NCC3CCCO3)CC2)cc1` (stereo unspecified), the figure is 28.2% (inactive).
`CCOc1ccc(NC(=O)c2c(NC(=O)Cc3ccccc3)sc3c2CCCCC3)cc1`: the Potency is 17.8 µM (active).
As for `N#Cc1c(-c2ccc(F)cc2)nc(-c2ccccc2)[nH]c1=O`, the max response, negative = inhibition is 13.1% (inactive).
The same measure, in the same setting: next, `CCCN(CCC)CCCNC(=O)Cn1ncc2c3ccccc3n(Cc3ccccc3)c2c1=O`: 11.1% (inactive).
Turning to `Nc1ccc2nc3c(=O)[nH]c(=S)[nH]c3nc2c1`, the Potency was 79.4 µM (active).
For the compound `COc1cc(Nc2nc(-c3ccc(OC)c(OC)c3)nc3ccccc23)cc(OC)c1`, the max response, negative = inhibition is 19% (inactive).
Still for that read-out and setting: next, `COc1ccc(CCNC(=O)CCCn2c(=O)c3ccccc3n(Cc3ccc(C)cc3)c2=O)cc1OC`: -9.82% (inactive); `COC(=O)c1nc(NC(=O)c2ccccc2)n[nH]1`: -20% (inactive).
For `O=C(c1cc(-c2ccc(F)cc2)on1)N1CCN(c2ccc(F)cc2)CC1`, the Potency is 70.8 µM (active) and the max response, negative = inhibition is -26.1% (inactive).
For `O=C(Cn1cnc2c(OCc3ccccc3)ncnc21)NCc1nc2ccccc2[nH]1`, the Potency was 79.4 µM (active).
In the case of `CCOc1ccc2nc(N3CCC(C(=O)Nc4cc(C)ccc4C)CC3)sc2c1`, the max response, negative = inhibition is -0.819% (inactive).
The same measure, in the same setting: as for `Cc1nn(CC(=O)N2CCN(c3cccc(C(F)(F)F)c3)CC2)c(=O)c2cc3sccc3n12`, the figure is -6.46% (inactive).
